Read-out in assay [1]: Monocyte Chemoattractant Protein-1 (MCP1), CCL2 (gene 6347)
Description: BSK_LPS_MCP1: BioMAP Diversity Plus: LPS Assay for Monocyte Chemoattractant Protein-1 (MCP1) Biomarker Activity (AID 2283081).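 For AC50: secreted MCP-1 protein quantified by ELISA in culture supernatant.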 The settings on record: primary human HUVEC with PBMC; actives raise or lower the signal. The essentials: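 HUVEC plus PBMC co-culture (human primary cells, LPS system) exposed to test chemical for 24 h; MCP-1 measured by ELISA. Bidirectional curve fitting against DMSO baseline; parallel SRB total-protein staining flags overt cytotoxicity.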

Assay [2] can be described thus: BSK_LPS_PGE2: BioMAP Diversity Plus: LPS Assay for Prostaglandin E2 (PGE2) Biomarker Activity (AID 2283082).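 For AC50: secreted prostaglandin E2 measured by ELISA in LPS-stimulated co-culture.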 The settings on record: primary human HUVEC with PBMC; actives raise or lower the signal. The essentials:
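Endpoint derived from bidirectional curve fitting versus DMSO of ELISA-measured PGE2 in LPS-stimulated human primary vascular co-culture (HUVEC with PBMC) harvested at 24 h.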

Read-out in assay [3]: Macrophage colony-stimulating factor (MCSF), CSF1 (gene 1435)
Briefly: BSK_LPS_MCSF: BioMAP Diversity Plus: LPS Assay for Macrophage colony-stimulating factor (MCSF) Biomarker Activity (AID 2283083). The settings on record: primary human HUVEC with PBMC; actives raise or lower the signal. The essentials: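 Human umbilical vein endothelial cells co-cultured with peripheral blood mononuclear cells were exposed to compound for 24 h. M-CSF levels were measured by ELISA, and bidirectional curve fitting used DMSO as the negative control and baseline.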

Read-out in assay [4]: Tissue Factor, F3 (gene 2152)
Description: BSK_LPS_TissueFactor: BioMAP Diversity Plus: LPS Assay for Tissue Factor Biomarker Activity (AID 2283084). The settings on record: primary human HUVEC with PBMC; actives raise or lower the signal. The method, boiled down:
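Human umbilical vein endothelial cells co-cultured with peripheral blood mononuclear cells were dosed and stimulated with LPS. Cell-surface CD142 was quantified by ELISA at 24 h. Activity was fitted bidirectionally against DMSO baseline.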

Read-out in assay [5]: Tumor necrosis factor (Homo sapiens) (UniProt P01375)
Briefly: BSK_LPS_TNFa: BioMAP Diversity Plus: LPS Assay for Tumour Necrosis Factor alpha (TNFa) Biomarker Activity (AID 2283085). The note with it: primary human HUVEC with PBMC; actives raise or lower the signal. The essentials: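 Primary human vascular co-culture of HUVEC and PBMC; TNFa ELISA 24 h after treatment, analysed as increase or decrease relative to DMSO control.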

Read-out in assay [6]: Vascular cell adhesion molecule 1 (VCAM1), VCAM1 (gene 7412)
Description: BSK_LPS_VCAM1: BioMAP Diversity Plus: LPS Assay for Vascular cell adhesion molecule 1 (VCAM1) Biomarker Activity (AID 2283086). The note with it: primary human HUVEC with PBMC; actives raise or lower the signal. The method, boiled down:
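Primary human vascular co-culture (umbilical vein endothelium plus PBMC) stimulated with LPS received chemical; 24 h later VCAM-1 was read by ELISA. Overt cytotoxicity was assessed by sulforhodamine B staining of parallel cultures at the same time point.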

Read-out in assay [7]: CD40, CD40 (gene 958)
Briefly: BSK_SAg_CD40: BioMAP Diversity Plus: SAg Assay for CD40 Biomarker Activity (AID 2283088). The settings on record: primary human HUVEC with PBMC; actives raise or lower the signal. The essentials:
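Human umbilical vein endothelial cells co-cultured with PBMC; CD40 levels measured by ELISA with fluorescence read-out 24 h after chemical dosing. Gain or loss of signal fitted bidirectionally against DMSO baseline.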

Read-out in assay [8]: CD69, CD69 (gene 969)
Description: BSK_SAg_CD69: BioMAP Diversity Plus: SAg Assay for CD69 Biomarker Activity (AID 2283089).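 For AC50: cell surface CD69 protein quantified by ELISA with fluorescence detection.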 The note with it: primary human HUVEC with PBMC; actives raise or lower the signal. The method, boiled down:
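Values derive from bidirectional fitting relative to DMSO vehicle. Cells: umbilical vein endothelium plus peripheral blood mononuclear cells, treated 24 h before fluorescent ELISA for CD69.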

Read-out in assay [9]: Monocyte Chemoattractant Protein-1 (MCP1), CCL2 (gene 6347)
Briefly: BSK_SAg_MCP1: BioMAP Diversity Plus: SAg Assay for Monocyte Chemoattractant Protein-1 (MCP1) Biomarker Activity (AID 2283090). The settings on record: primary human HUVEC with PBMC; actives raise or lower the signal. The method, boiled down:
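MCP-1 levels in the endothelial–PBMC SAg co-culture were quantified by ELISA at 24 h post-dosing; both increases and decreases versus DMSO scored. Cytotoxicity monitored by SRB total protein in parallel cultures.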

Read-out in assay [10]: E-selectin (Homo sapiens) (UniProt P16581)
Briefly: BSK_SAg_Eselectin: BioMAP Diversity Plus: SAg Assay for Eselectin Biomarker Activity (AID 2283091). The settings on record: primary human HUVEC with PBMC; actives raise or lower the signal. The essentials:
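HUVEC co-cultured with PBMC, compound dosed then read at 24 h; E-selectin measured by ELISA. Activity fitted bidirectionally against DMSO as negative control and baseline.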

Read-out in assay [11]: Monokine induced gamma interferon (MIG), CXCL9 (gene 4283)
Description: BSK_SAg_MIG: BioMAP Diversity Plus: SAg Assay for Monokine induced gamma interferon (MIG) Biomarker Activity (AID 2283092). The note with it: primary human HUVEC with PBMC; actives raise or lower the signal. The essentials: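 Values reflect bidirectional fitting of ELISA-measured MIG against DMSO vehicle, taken 24 h after dosing of a co-culture of human umbilical vein endothelial cells and peripheral blood mononuclear cells.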

A short description of assay [12]: BSK_SAg_PBMCCytotoxicity: PBMC Cytotoxicity Assessment in the BioMAP Diversity Plus: SAg Assay (AID 2283093).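 For AC50: PBMC superantigen activated with SEB plus TSST-1 one hour after compound addition.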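 Note: PBMC viability measured as Alamar Blue reduction fluorescence at 546/580 nm; fitted both ways against DMSO so a hit may be loss or gain of signal.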 The settings on record: primary human HUVEC with PBMC. The method, boiled down: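 Human umbilical vein endothelial cells co-cultured with PBMC; PBMC (75,000/well) pre-treated with compound 1 h, then activated with SEB and TSST-1 (20 ng/mL final each) for 90 h. Alamar Blue added 6 h, fluorescence 546/580 nm; bidirectional fit versus DMSO.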

Read-out in assay [13]: Interleukin-8 (IL8), CXCL8 (gene 3576)
Briefly: BSK_SAg_IL8: BioMAP Diversity Plus: SAg Assay for Interleukin-8 (IL8) Biomarker Activity (AID 2283094). The note with it: primary human HUVEC with PBMC; actives raise or lower the signal. The method, boiled down: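 In this co-culture of human umbilical vein endothelium with peripheral blood mononuclear cells, IL-8 is assayed by ELISA at 24 h. DMSO serves as baseline for bidirectional curve fitting.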

A short description of assay [14]: BSK_SAg_Proliferation: Cell Proliferation Assessment in the BioMAP Diversity Plus: SAg Assay (AID 2283095).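 Note: relative cell number as total protein by SRB absorbance in sub-confluent culture.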 The note with it: primary human HUVEC with PBMC. The essentials:
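Readout is SRB-stained protein (560 nm) in a primary human HUVEC and PBMC co-culture; sub-confluent cultures are read at 96 h. Activity is fitted bidirectionally using DMSO as baseline.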

The nature of assay [15]: BSK_SAg_SRB: Viability Assessment in the BioMAP Diversity Plus: SAg Assay (AID 2283096).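 Note: cells read one day after compound addition; hits may be either gain or loss of signal compared with DMSO.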 The note with it: primary human HUVEC with PBMC. The method, boiled down: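 Endothelial/PBMC primary human co-culture; compound 24 h; fix 10% TCA, stain 0.1% SRB, A560; protein content as cytotoxicity proxy; bidirectional curve fit, DMSO = baseline.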

The values below come from PubChem BioAssay (EPA / NIEHS).

Activity calls are given as the source filed them. Rule for the calls: active = hit-call score of the fitted dose curve at least 0.9, where 1 is the maximum; inactive = score below 0.9.

Tumor necrosis factor (Homo sapiens), sequence (P01375 whole entry, looked up): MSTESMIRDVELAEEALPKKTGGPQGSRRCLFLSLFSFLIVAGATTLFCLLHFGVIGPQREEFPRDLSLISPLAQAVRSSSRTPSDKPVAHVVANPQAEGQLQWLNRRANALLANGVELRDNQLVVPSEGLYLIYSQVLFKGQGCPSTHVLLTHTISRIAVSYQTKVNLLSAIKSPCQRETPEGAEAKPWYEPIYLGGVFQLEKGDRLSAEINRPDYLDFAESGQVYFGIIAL
E-selectin (Homo sapiens), sequence (P16581 whole entry, looked up): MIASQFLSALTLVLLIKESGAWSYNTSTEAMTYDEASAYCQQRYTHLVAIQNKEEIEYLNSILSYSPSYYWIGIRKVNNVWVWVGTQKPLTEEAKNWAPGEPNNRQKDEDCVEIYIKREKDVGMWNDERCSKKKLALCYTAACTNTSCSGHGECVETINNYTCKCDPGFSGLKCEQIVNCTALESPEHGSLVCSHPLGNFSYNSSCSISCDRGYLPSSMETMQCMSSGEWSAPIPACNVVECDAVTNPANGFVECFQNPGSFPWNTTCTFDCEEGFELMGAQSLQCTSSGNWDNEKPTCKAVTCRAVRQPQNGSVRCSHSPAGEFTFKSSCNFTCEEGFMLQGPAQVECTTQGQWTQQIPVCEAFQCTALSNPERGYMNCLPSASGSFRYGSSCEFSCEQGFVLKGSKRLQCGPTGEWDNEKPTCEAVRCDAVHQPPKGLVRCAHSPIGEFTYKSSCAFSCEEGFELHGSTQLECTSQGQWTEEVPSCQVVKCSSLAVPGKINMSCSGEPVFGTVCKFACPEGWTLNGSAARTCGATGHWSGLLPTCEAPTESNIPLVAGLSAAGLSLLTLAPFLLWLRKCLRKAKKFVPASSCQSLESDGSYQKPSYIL

For the compound `CCc1ccc(C(c2ccc(CC)cc2)C(Cl)Cl)cc1`, the AC50 (usually the concentration at which the activity in the assay is half-maximal) is 31.4 µM (active) in assay [1]; 0.158 µM (active) in assay [2]; 20 µM (active) in assay [3]; 29.9 µM (active) in [5]; 27.2 µM (active) in [6]; 28.9 µM (active) in assay [7]. Besides, the AC50 in assay [8] was 15.1 µM (active); in [9] it was 31.8 µM (active); in assay [10] it was 26 µM (active); in assay [11], 33.6 µM (active); in assay [12], 14.5 µM (active); in assay [14], 8.44 µM (active). Further, in assay [15], the AC50 is 29.1 µM (active). Besides, the outcome in assay [4] and in [13] was inactive.

As to `OCC(F)(F)C(F)(F)C(F)(F)F`, the outcome in [1], in [2], in [3], in assay [4], in [5] and in assay [6] was inactive. Also, the result in assay [7], in assay [8], in assay [9], in assay [10], in [11] and in [12] was inactive. For the same compound, the result in assay [13], in assay [14] and in assay [15] was inactive.

For the compound `O=C(O)C(F)(F)C(F)(F)F`, the result in [1], in [2], in assay [3], in assay [4], in assay [5] and in assay [6] was inactive. In addition, the result in assay [7], in [8], in [9], in assay [10], in [11] and in assay [12] was inactive. Besides, the outcome in [13], in assay [14] and in [15] was inactive.

In the case of `FC(F)(F)C(F)(F)C(F)(F)C(F)(F)C(F)(F)C(F)(F)CC1CO1` (stereo not given), the outcome in [1], in assay [2], in [3], in [4], in [5] and in assay [6] was inactive. Moreover, the outcome in assay [7], in [8], in [9], in assay [10], in assay [11] and in assay [12] was inactive. Further, the result in assay [13], in assay [14] and in assay [15] was inactive.
